Measurements: PubChem BioAssay (NCATS)
Inconclusive results are not listed. Active and inactive are the calls of the source. The call rests on the fitted dose curve; in most records, active means well fitted cell-killing curve with a large enough effect; inconclusive means small, poorly fitted or top-dose-only effect; inactive means no such curve, though single readings can be large or run the other way.

Experiment: qHTS of pediatric cancer cell lines to identify multiple opportunities for drug repurposing: Primary screen for LAN-5 cells (AID 1347100)
Details: LAN-5 neuroblastoma viability, CellTiter-Glo luminescence, 48 h; series mostly up to 46 µM; activity change, negative = cytotoxic: at the top concentration
Source text: Drug repurposing or repositioning has been offered as a strategy for drug development in oncology programs. This approach has special potential for childhood cancers and other rare or orphan diseases, where the expected return on new drug development has been a disincentive to pharmaceuticals.
In this project we exploit the poly-pharmacology of drugs to discover new indications via phenotypic screening of a panel of 19 well-characterized cell lines derived from solid tumors seen in children and adolescents. The goal is to identify approved drugs with previously unrecognized anticancer properties that has the potential to reveal new mechanisms and biological processes involved in carcinogenesis or drug resistance. We employed a titration-based paradigm (quantitative high-throughput screening or qHTS), where all compounds were tested at multiple concentrations for their effect on cell viability. Concentration-response curves (CRCs) were derived directly from the primary screen, and both potency and efficacy values were used to identify compounds with robust bioactivity profiles. We screened the NIH Chemical Genomics Center (NCGC) Pharmaceutical Collection (NPC) and Mechanism Interrogation Plate (MIPE) small molecule collections of approved and investigational compounds against these cell lines; and measured metabolically active cells after 48 hours of compound treatment as a proxy for cell viability.
Assay Submitter: Nathalia J. Martinez, National Center for Advancing Translational Sciences, National Institutes of Health, Rockville, MD, USA; email: natalia.martinez@nih.gov
[1] Shen, M et al. Quantitative high-throughput phenotypic screening of pediatric cancer cell lines identifies multiple opportunities for drug repurposing. Oncotarget 2017 Dec 19;9(4):4758-4772. PMID 29435139.
The cells were obtained from University of North Carolina (UNC), Pediatric Preclinical Testing Program (PPT), and Coriell Institute (CI).
qHTS cell viability assay:
Cells were assayed in growth media at a density of 500-1,000 cells/well. Five microliters of cells were dispensed into 1,536-well, white, solid-bottom, TC-treated plates (Greiner Bio One) using a multidrop dispenser and incubated at 37 degrees C, 5% CO2, under a humidified atmosphere for 5 hours. Twenty-three nanoliters of compounds and controls (neutral control DMSO or positive control bortezomib at final concentration of 2.3 µM) were subsequently transferred by Kalypsys pintool. For primary screens, the MIPE collection was tested at 11-point dilutions (final concentrations range from 0.78 nM to 46 µM) and the NPC collection at 8-point dilutions (final concentrations range from 0.59 nM to 46 µM). Compounds tested in follow-up screens were assayed at 11-point dilutions. Cells were incubated for 48 hours, followed by addition of 3 µL of CellTiter-Glo (Promega). After a 15 min incubation at room temperature, samples were analyzed for luminescence intensity using a ViewLux High-throughput CCD imager equipped with clear filters.
Potency means the concentration at half of the fitted maximal effect.

Q: Which “activity change, negative = cytotoxic” value does the source give for COc1cc2ncn(-c3cc(OCc4ccccc4S(C)(=O)=O)c(C#N)s3)c2cc1OC here?
A: -15.7% (inactive)

Q: Which Potency does the source give for Nc1ncnc2c1ncn2[C@@H]1O[C@H](CO)[C@@H](O)[C@@H]1O here?
A: 1.48 µM (active)

Q: For CSc1cccc(Nc2ncc3cc(-c4c(Cl)cccc4Cl)c(=O)n(C)c3n2)c1, which Potency is on record?
A: 0.372 µM (active)

Q: With CN(C)c1ccc(-c2nc3ncc(Cl)c(N4CCN(CC(=O)Nc5nccs5)CC4)c3[nH]2)cc1 as the compound, how does the Potency read?
A: 0.833 µM (active)

Q: Which “activity change, negative = cytotoxic” value does the source give for Cc1cn([C@@H]2C[C@@H](O)[C@H](CO)O2)c(=O)[nH]c1=O here?
A: -10.1% (inactive)

Q: With CCOC(=O)N1CCN([N+]([O-])=NOc2cc(ON=[N+]([O-])N3CCN(C(=O)OCC)CC3)c([N+](=O)[O-])cc2[N+](=O)[O-])CC1 as the compound, how does the “activity change, negative = cytotoxic” value read?
A: -7.23% (inactive)

Q: Which “activity change, negative = cytotoxic” value does the source give for C=CC[N+]1([C@H]2C[C@H]3[C@@H]4CC[C@H]5C[C@H](O)[C@@H](N6CCOCC6)C[C@]5(C)[C@@H]4CC[C@]3(C)[C@H]2OC(C)=O)CCCC1 here?
A: -0.864% (inactive)

Q: With NC1(C(=O)N[C@@H](CCO)c2ccc(Cl)cc2)CCN(c2ncnc3[nH]ccc23)CC1 as the compound, how does the Potency read?
A: 18.7 µM (active)

Q: Which Potency does the source give for CC(=O)Nc1cccc(-n2c(=O)n(C3CC3)c(=O)c3c(Nc4ccc(I)cc4F)n(C)c(=O)c(C)c32)c1 here?
A: 18.7 µM (active)

Q: For O=C(CO)N1CCC(c2[nH]nc(-c3ccc(Cl)cc3)c2-c2ccncn2)CC1, which “activity change, negative = cytotoxic” value is on record?
A: -0.256% (inactive)

Q: With CN(C)CCOc1ccc(C(=C(CCCl)c2ccccc2)c2ccccc2)cc1 as the compound, how does the “activity change, negative = cytotoxic” value read?
A: -27.9% (inactive)

Q: For CCc1cc(-c2n[nH]c(C)c2-c2ccc3c(c2)OCCO3)c(O)cc1O, which Potency is on record?
A: 5.9 µM (active)

Q: Which “activity change, negative = cytotoxic” value does the source give for CN1[C@H]2CC[C@H]1CC(OC(=O)c1c[nH]c3ccccc13)C2 (stereo not given in full) here?
A: -8.94% (inactive)

Q: For CC[C@H](C)n1cc(C)c2c(C(=O)NCc3c(C)cc(C)[nH]c3=O)cc(-c3ccc(N4CCNCC4)nc3)cc21, which Potency is on record?
A: 23.5 µM (active)

Q: With Cc1ccc(S(=O)(=O)OCC(=O)Nc2ccc(C(=O)O)c(O)c2)cc1 as the compound, how does the Potency read?
A: 2.35 µM (active)

Q: With COc1cc([C@@H]2c3cc4c(cc3[C@@H](O[C@@H]3O[C@@H]5CO[C@@H](C)O[C@@H]5[C@H](O)[C@@H]3O)[C@H]3COC(=O)[C@H]23)OCO4)cc(OC)c1O as the compound, how does the Potency read?
A: 0.235 µM (active)

Q: With CN1CC(=O)N2C(Cc3c([nH]c4ccccc34)[C@H]2c2ccc3c(c2)OCO3)C1=O (stereo not given in full) as the compound, how does the “activity change, negative = cytotoxic” value read?
A: -5.51% (inactive)

Q: Which Potency does the source give for c1ccc(-c2oc3ncnc(NC[C@@H]4CCCO4)c3c2-c2ccccc2)cc1 here?
A: 18.7 µM (active)

Q: Which Potency does the source give for O=c1[nH]c(=O)n([C@H]2C[C@@H](O)[C@@H](CO)O2)cc1C(F)(F)F here?
A: 3.32 µM (active)

Q: Which “activity change, negative = cytotoxic” value does the source give for CC(C)=CCCC(C)=CCCC(C)=CCCC(C)=CCCC(C)=CCCC(C)=CCCC(C)=CCCC(C)=CCCC(C)=CCO here?
A: -1.94% (inactive)

Q: With Cc1nc(C(=O)NCC(=O)O)c(O)c2ccc(Oc3ccccc3)cc12 as the compound, how does the “activity change, negative = cytotoxic” value read?
A: -20% (inactive)

Q: With C#C[C@]1(O)CC[C@H]2[C@H]3CCc4cc(OC)ccc4[C@H]3CC[C@@]21C as the compound, how does the “activity change, negative = cytotoxic” value read?
A: -27.1% (inactive)

Q: Which Potency does the source give for CN(C)S(=O)(=O)c1ccc2c(c1)C(=Cc1cc3c([nH]1)CCCC3)C(=O)N2 here?
A: 2.35 µM (active)

Q: With CN1CCN2c3ncccc3Cc3ccccc3C2C1 (stereo not given) as the compound, how does the “activity change, negative = cytotoxic” value read?
A: -0.357% (inactive)

Q: Which Potency does the source give for N#CC(c1ccc(Cl)cc1)c1c(Cl)cc(-n2ncc(=O)[nH]c2=O)cc1Cl (stereo not given) here?
A: 7.43 µM (active)

Q: For COc1ccc2c(c1)c(C1=C(c3c[nH]c4ccccc34)C(=O)NC1=O)cn2CCCN(C)C, which Potency is on record?
A: 16.6 µM (active)

Q: For CCC(=C(c1ccc(O)cc1)c1ccc(OCCNC)cc1)c1ccccc1, which Potency is on record?
A: 26.4 µM (active)

Q: With O=C1NC(=O)C(=Cc2ccc(-c3ccc(F)cc3O)o2)S1 as the compound, how does the “activity change, negative = cytotoxic” value read?
A: -18.9% (inactive)

Q: Which Potency does the source give for OC(c1cc(C(F)(F)F)nc2c(C(F)(F)F)cccc12)C1CCCCN1 (stereo not given) here?
A: 33.2 µM (active)

Q: For CCCCN(CCCC)CC(O)c1cc(Cl)cc2c1-c1ccc(Cl)cc1C2=Cc1ccc(Cl)cc1 (stereo not given), which “activity change, negative = cytotoxic” value is on record?
A: 2.25% (inactive)

Q: With COC(=O)[C@H](c1ccccc1Cl)N1CCc2sccc2C1 as the compound, how does the “activity change, negative = cytotoxic” value read?
A: 153% (inactive)

Q: With CC(C)Oc1cc(Nc2nc(N[C@@H](C)c3ccc(F)cn3)ncc2Cl)[nH]n1 as the compound, how does the Potency read?
A: 2.35 µM (active)

Q: With CN(C)c1nc(Cc2ccc(NC(=O)c3ccc(C(F)(F)F)cc3)cc2)nc(N(C)C)c1CC(=O)O as the compound, how does the “activity change, negative = cytotoxic” value read?
A: 150% (inactive)

Q: With CC(C)(OCc1nn(Cc2ccccc2)c2ccccc12)C(=O)O as the compound, how does the “activity change, negative = cytotoxic” value read?
A: -7.09% (inactive)

Q: With CC(C)CNc1ccnc(NCc2csc(-c3ccccc3)n2)n1 as the compound, how does the Potency read?
A: 14.8 µM (active)

Q: For CN[C@H]1[C@@H](O[C@@H]2[C@H](O[C@@H]3[C@@H](O)[C@@H](O)[C@@H](N=C(N)N)[C@@H](O)[C@@H]3N=C(N)N)O[C@H](C)[C@@]2(O)C=O)O[C@@H](CO)[C@@H](O)[C@H]1O, which activity change, negative = cytotoxic is on record?
A: -3.6% [at 9.22 µM] (inactive)

Q: Which “activity change, negative = cytotoxic” value does the source give for N#Cc1c(N(CC(=O)O)CC(=O)O)sc(C(=O)O)c1CC(=O)O here?
A: -2.06% (inactive)

Q: For CCCCCCOC(=O)N=C(N)c1ccc(NCc2nc3cc(C(=O)N(CCC(=O)OCC)c4ccccn4)ccc3n2C)cc1, which Potency is on record?
A: 23.5 µM (active)

Q: For CN1CCC[C@H]1CCO[C@](C)(c1ccccc1)c1ccc(Cl)cc1, which “activity change, negative = cytotoxic” value is on record?
A: -45.1% (inactive)

Q: Which “activity change, negative = cytotoxic” value does the source give for CCCCC(F)(F)[C@@]1(O)CC[C@H]2[C@H](CC(=O)[C@@H]2CCCCCCC(=O)O)O1 here?
A: -3.56% (inactive)
